Compound activity as filed in PubChem BioAssay.
HTT aggregate: qHTS Multiplex Assay to Identify Dual Action Probes in a Cell Model of Huntington: Aggregate Formation (GFP) | PC12 HttQ103-GFP aggregates, Acumen cytometry, 40 h | Potency, µM (top dose mostly 46.1 µM), inactives show at the top dose activity change, negative = inhibition, most hits filed as inhibitors | actives 1.1% (n = 220,000); further: potency means the concentration at half of the fitted maximal effect; on the % scale 0 is the no-effect control and ±100 the full control effect; nearly all actives have a fitted effect of over 60% in size
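Read-out: GFP aggregate count by laser scanning cytometer (488 nm excitation, 500-530 nm emission, 1–25 µm objects >6 SD above background). Cells: PC12, inducible HTTex1-Q103-GFP, 100 nM tebufenozide; compounds titrated.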
PI4K2A block: qHTS for small molecular inhibitors of PI4K2A | Phosphatidylinositol 4-kinase type 2-alpha (Homo sapiens), Q9BTU6 | purified PI4K2A, ADP-Glo luminescence, 1 h; active compounds read low | activity change, negative = inhibition, % at 76.9 µM | actives 0.13% (n = 420,000); in the data active means activity change below about -50%; inconclusive means mostly about -30% to -49%;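 further: -100% = wells without enzyme as full effect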
Target sequence (Q9BTU6 whole entry, looked up): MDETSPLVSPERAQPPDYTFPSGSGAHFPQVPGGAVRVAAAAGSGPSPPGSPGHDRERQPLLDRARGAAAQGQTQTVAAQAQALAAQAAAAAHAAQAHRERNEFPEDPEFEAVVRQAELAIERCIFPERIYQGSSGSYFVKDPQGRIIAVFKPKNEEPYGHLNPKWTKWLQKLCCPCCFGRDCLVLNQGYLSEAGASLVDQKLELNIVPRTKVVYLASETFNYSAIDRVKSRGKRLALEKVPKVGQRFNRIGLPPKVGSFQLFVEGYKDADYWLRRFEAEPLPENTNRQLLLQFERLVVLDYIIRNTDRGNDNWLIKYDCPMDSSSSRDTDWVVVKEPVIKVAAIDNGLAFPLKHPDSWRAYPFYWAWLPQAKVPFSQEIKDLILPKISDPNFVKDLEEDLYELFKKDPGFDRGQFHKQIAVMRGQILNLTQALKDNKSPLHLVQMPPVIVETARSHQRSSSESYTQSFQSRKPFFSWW
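PI4K2A activity was measured by ADP-Glo luminescence: enzyme (4 ug/mL stock) and phosphatidylinositol (1.2 mM stock) in Tris pH 7.5/MgCl2/EGTA/Triton X-100 buffer were reacted with ATP (300 microM stock) for one hour at ambient temperature.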
HTT ATP protect: qHTS Multiplex Assay to Identify Dual Action Probes in a Cell Model of Huntington: Cytoprotection (ATP); PC12 HTT-Q103 induced, cytoprotection, ATP luminescence, 40 h; Potency, µM (highest dose often 56.4 µM), inactives show cytoprotection (ATP increase), actives largely listed as activators; actives 0.14% (n = 230,000); further: potency means the concentration at half of the fitted maximal effect; % of control where 0% means no effect; nearly all actives have a fitted effect of over 45% in size
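PC12 cells with ecdysone-inducible HTT exon 1 Q103-GFP, induced with 100 nM tebufenozide and co-treated with library compounds in a dose series (1536-well, 1500 cells/well). Cytoprotection read as ATP content by ATPlite luminescence.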
GALK inhibitor: qHTS Assay for Inhibitors of Human Galactokinase (GALK); P51570; Purified GALK, Kinase-Glo residual ATP luminescence; Potency, µM (titrated, usually from 57.5 µM), for the others: at the highest dose activity change, negative = inhibition, most hits filed as inhibitors; actives 0.007% (n = 270,000); further: potency means the concentration at half of the fitted maximal effect; on the % scale 0 is the no-effect control and ±100 the full control effect
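Galactose (100 uM) and ATP (35 uM) were turned over by 5 nM GALK for 1 h at RT. Kinase-Glo Plus then converted the remaining ATP into a luminescent signal.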
* hit, by the source's call; ! = not confirmed by another sample; [ ] = dose if it differs, or a comment. This is one part of a sample in which hits are shown more often than they occur. Unless noted, the call rests on the fitted dose curve; in most records, active means well fitted curve in the direction sought with a large enough effect; inconclusive means small, poorly fitted or top-dose-only effect, or another doubt; inactive means no such curve, though single readings can be large; an effect the other way counts as inactive or inconclusive.

CN(C)C(=S)SC(=S)N(C)C was read as HTT aggregate 3.2µM*, PI4K2A block 1 and HTT ATP protect -97%.
Screening O=C(Nc1ccc(Oc2ccc(Cl)cc2)c(Cl)c1)c1cc(I)cc(I)c1O returned HTT aggregate 13µM*, PI4K2A block 3 and HTT ATP protect -54%.
For N[C@H](Cn1cc(I)c(=O)[nH]c1=O)C(=O)O the results were HTT ATP protect -13%[1.9 µM].
`COc1ccc(CN2CCN(C(=O)COc3ccccc3)CC2)c(OC)c1` gave PI4K2A block -11.
Screening Fc1ccc(C(OCCN2CCN(CCCc3ccccc3)CC2)c2ccc(F)cc2)cc1 returned HTT aggregate 25µM*, PI4K2A block -8 and HTT ATP protect -99%.
Screening CN1CCc2nc3sc(C#N)c(N)c3c(-c3cccs3)c2C1 returned HTT aggregate -4%, PI4K2A block -14, HTT ATP protect 13µM* and GALK inhibitor 0%.
For CN1CCC(N(Cc2ccccc2)c2ccccc2)CC1 the results were PI4K2A block 0.
`O=c1ccc2cc(O[C@@H]3O[C@@H](CO)[C@@H](O)[C@@H](O)[C@H]3O)c(O)cc2o1` gave HTT ATP protect -2%.
COc1ccc(OCC(=O)N2CCN(Cc3c[nH]c4ccccc34)CC2)cc1 was read as HTT aggregate 11µM*, PI4K2A block 7, HTT ATP protect -71%[10 µM] and GALK inhibitor 4%.
Screening NC(=NCCC[C@@H](N)C(=O)O)N[N+](=O)[O-] returned HTT ATP protect 15%[1.9 µM].
`O=C(Nc1ccc(Cl)cc1)Nc1ccc(Cl)c(Cl)c1` gave HTT aggregate 11µM*, PI4K2A block -3 and HTT ATP protect -83%.
Screening C=CCN1CCc2cccc3c2[C@@H]1Cc1ccc(O)c(O)c1-3 returned HTT ATP protect 5%[1.9 µM].
`c1ccc(CCCN2CCN(CCOC(c3ccccc3)c3ccccc3)CC2)cc1` gave PI4K2A block -2 and HTT ATP protect inconclusive.
For O=Cc1cn(Cc2ccc([N+](=O)[O-])cc2)c2ccccc12 the results were HTT aggregate 3%, PI4K2A block -1, HTT ATP protect -7%[10 µM] and GALK inhibitor 1%.
O=C(CBr)Nc1ccc(Cl)cc1C(=O)c1ccccc1F was read as PI4K2A block -2.
O=Cc1cn(Cc2ccccc2[N+](=O)[O-])c2ccccc12 was read as HTT aggregate 14µM*, PI4K2A block -7 and GALK inhibitor 3%.
Screening O=c1cccc2n1C[C@H]1C[C@@H]2CN(CCO)C1 returned HTT ATP protect 20%.
`CC1C(=O)OC2C1CC[C@@]1(C)C=CC(=O)[C@@]3(C)O[C@@]213` (stereo not given in full) gave HTT ATP protect 35µM*.
Cc1ccccc1CN1CCN(C(=O)Cc2ccccc2)CC1 was read as PI4K2A block 0 and GALK inhibitor -1%.
`CCc1ccc(C2CCNCC2)cc1` gave PI4K2A block 1.
Screening CN[C@H]1[C@H]2[C@H]3CCN2C[C@@H]1O3 returned HTT ATP protect 4%.
For CN(C)C(=S)SSC(=S)N(C)C the results were HTT aggregate 1µM*!, PI4K2A block -9, HTT ATP protect -309% and GALK inhibitor 1%.
Screening C[C@@H]1[C@H]2C=C[C@@H]1[C@@H](c1c3ccc(=O)c(O)c-3oc3c(O)c(O)ccc13)[C@@H]2C(=O)O returned HTT ATP protect -5%[10 µM].
Screening O=C(COc1ccccc1)N1CCN(Cc2c[nH]c3ccccc23)CC1 returned HTT aggregate 16µM*, PI4K2A block 4, HTT ATP protect -19% and GALK inhibitor 3%.
O=C(O)c1cc(Cl)ccc1Cl was read as HTT ATP protect 1%.
Screening O=C(Cc1ccccc1)N1CCN(Cc2c[nH]c3ccccc23)CC1 returned HTT aggregate 13µM*, PI4K2A block 3, HTT ATP protect -73%[10 µM] and GALK inhibitor 5%.
`CC(=NCc1ccco1)c1c(O)n(C)c(=O)n(C)c1=O` gave HTT aggregate 16µM*, PI4K2A block -1, HTT ATP protect -15%[0.074 µM] and GALK inhibitor 2%.
